Our source for the FP signal (polarization) values is PubChem BioAssay AID1159607 (Small Molecule Screening Facility, UW Madison, 2016).

Molecules are shown by their SMILES. In all, about 70,000 compounds went through this assay and about 400 (0.57%) were called active. Rule as the data show it: active = FP signal below about 40; inactive = the rest. The list comes from a sample in which actives are over-represented; it also holds similar structures and randomly drawn compounds.

The test system of the assay is RMI core complex (RMI1/RMI2) binding to FANCM MM2 peptide, human. The assay can be described thus: disruptors of RMI1/RMI2 association with MM2 peptide – biochemical, fluorescence polarization, human, primary screen (AID 1159607). Conditions: RMI core complex with F-MM2 peptide, at 33 µM, hits give low values.
As for `O=C(CCCSc1ccc(NC(=O)C2CC2)nn1)NCc1ccccn1`, the FP signal (polarization) was 67 (inactive).

On to `CSc1nc2ccc(NC(=O)c3ccc(Oc4ccc(C(=O)Nc5ccc6nc(SC)sc6c5)cc4)cc3)cc2s1`, for which the FP signal (polarization) was 63 (inactive). For `CCOc1ccc(S(=O)(=O)Nc2ccc3c(c2)CN(C(=O)C2CC2)CC3)cc1F` the value was 66 (inactive); for `CCOC(=O)c1nn(-c2ccccc2C)c(=O)cc1NCCC(c1ccccc1)c1ccccc1`, 54 (inactive); for `O=C(NCc1cccs1)C(=O)N1CCN(c2cccc(Cl)c2)CC1`, 53 (inactive). For `Cc1ccc2c(c1)N(C(=O)Cn1nc3ccc(S(=O)(=O)C(C)(C)C)nn3c1=O)CCO2` the value was 64 (inactive); for `CCCc1cc(=O)n(CC(=O)Nc2ccccc2F)cn1`, 65 (inactive); for `O=C(Nc1ccc(Br)cc1)Nc1c[nH]c2ccccc12`, 56 (inactive). Take `COc1ccc(-c2cc(-c3cccs3)nc3sc(C(N)=O)c(N)c23)cc1`: the FP signal (polarization) is 33 (active). On to `Cc1ccc2c(c1)nnc1nnc(SCC(=O)O)n12`, for which the FP signal (polarization) was 2 (active). Turning to `CCOC(=O)N1CCN(C(=O)COc2coc(CN3CCc4ccccc43)cc2=O)CC1`, the FP signal (polarization) was 57 (inactive). For `O=C(NCCc1ccccc1)NCC(c1ccsc1)N1CCOCC1` (stereo not drawn) the value was 64 (inactive). For `CCn1cc(NC(=O)N2CCc3ccccc32)c2ccccc21` the value was 53 (inactive). For `COc1ccc(NC(=O)c2c(F)cccc2F)cc1N1CCCCC1=O` the value was 54 (inactive); for `Cc1ccc2nc(NC(=O)CSc3nnc4ccc(-c5ccccn5)nn34)sc2c1`, 69 (inactive). For the compound `NC(=O)c1cnn(-c2ccccc2)c1N`, the FP signal (polarization) is 55 (inactive). As to `Cc1nc2c(=S)[nH]nc(-c3ccccc3)c2s1`, the FP signal (polarization) was 68 (inactive). For `COc1cn(CC(=O)Nc2cccc(F)c2)c(CN2CCN(c3ccccc3)CC2)cc1=O` the value was 54 (inactive); for `Cc1nc2c(=O)n(Cc3cccc(F)c3)nc(-c3ccco3)c2s1`, 62 (inactive); for `O=C(Nc1ccc(OC(F)(F)F)cc1)c1cnc2sccn2c1=O`, 64 (inactive).

With `CCOc1ccc(-c2noc(-c3cc(-c4cc(C)ccc4C)n[nH]3)n2)cc1OC`, the FP signal (polarization) was 95 (inactive). For `Nc1ccc2c(c1)N(C(=O)c1ccccc1)CCC2` the value was 68 (inactive).

As to `O=C(CSc1nnc2ccc(-c3cccs3)nn12)NCCc1ccccc1`, the FP signal (polarization) is 54 (inactive).
